According to PubChem BioAssay (Tox21):
Inconclusive results are not listed. The source holds several records for some structures; these can differ, active in one and inactive in another. The source made the active and inactive calls. The call rests on the fitted dose curve.

Each molecule was assayed against Acetylcholinesterase (Homo sapiens) (UniProt P22303) (assay: Acetylcholinesterase (AChE) small molecule antagonists: colormetric cell-based qHTS assay (AID 1347395; further: nearly all actives have a fitted effect of over 30% in size)). Conditions: SH-SY5Y cells AChE activity, colorimetric (Ellman); series mostly up to 115 µM; activity, negative = inhibition: at the top concentration.
Chain of Acetylcholinesterase (Homo sapiens) (P22303 whole entry, looked up): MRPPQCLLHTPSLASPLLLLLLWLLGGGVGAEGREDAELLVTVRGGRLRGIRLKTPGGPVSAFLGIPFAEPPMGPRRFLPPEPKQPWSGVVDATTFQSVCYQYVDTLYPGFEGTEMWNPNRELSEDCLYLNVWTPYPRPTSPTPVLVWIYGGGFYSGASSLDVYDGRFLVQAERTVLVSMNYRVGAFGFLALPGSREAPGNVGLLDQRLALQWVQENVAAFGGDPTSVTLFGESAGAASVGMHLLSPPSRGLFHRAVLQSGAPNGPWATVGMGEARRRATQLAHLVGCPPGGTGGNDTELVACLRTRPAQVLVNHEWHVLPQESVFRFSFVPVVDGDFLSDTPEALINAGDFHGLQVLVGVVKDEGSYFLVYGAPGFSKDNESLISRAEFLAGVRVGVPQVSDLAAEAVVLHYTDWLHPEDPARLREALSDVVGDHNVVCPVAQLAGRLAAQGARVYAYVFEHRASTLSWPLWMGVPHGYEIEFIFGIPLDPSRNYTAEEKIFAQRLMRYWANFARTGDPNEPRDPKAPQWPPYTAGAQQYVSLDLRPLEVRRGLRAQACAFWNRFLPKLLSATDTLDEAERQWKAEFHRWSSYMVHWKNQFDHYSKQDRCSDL
Summary of the method: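 SH-SY5Y cells, plated overnight at 37 C, were exposed to compounds for 30 min at 37 C and 5% CO2. Acetylthiocholine plus DTNB was then added, and thiocholine from endogenous AChE was quantified colorimetrically after 90 min at 37 C.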
On the % scale 0 is the no-effect control and ±100 the full control effect; potency means the concentration at half of the fitted maximal effect.

Row | Compound | Potency | activity, negative = inhibition
1 | OCc1ccccc1 | 39.4 µM (active) and inactive | 
2 | CCC(C)(C)C(=O)O[C@H]1C[C@@H](C)C=C2C=C[C@H](C)[C@H](CC[C@@H]3C[C@@H](O)CC(=O)O3)[C@H]21 | inactive | 
3 | CCC1CO1 (stereo not given) |  | 0.52% (inactive)
4 | CCCCC(CC)COC(=O)CCCCC(=O)OCc1ccccc1 (stereo not given) |  | 2.33% (inactive)
5 | CCCCCCCCCCCCCCC(=O)NC(CO)CCCCCCCCCCCCCC (stereo not given) |  | -12.4% (inactive)
6 | O=Cc1c(Cl)cccc1Cl |  | 2.64% (inactive)
7 | Cc1ccc(C)c(O)c1 | inactive | 
8 | Cc1cc2c(cc1S(N)(=O)=O)S(=O)(=O)CCC2 | 17.4 µM (active) | 
9 | COC(=O)CC(C)CCC=C(C)C (stereo not given) |  | 0.202% (inactive)
10 | CC(=O)OCc1ccccc1 | inactive | 
11 | c1ccc(Sc2ccccc2)cc1 |  | 0.391% (inactive)
12 | N=c1ccn2c(n1)O[C@H]1[C@H](O)[C@@H](CO)O[C@H]12 |  | 2.09% (inactive)
13 | CCCCOC(=O)[C@H](C)O |  | -1.47% (inactive)
14 | N#C[C@@H]1C[C@@H]2C[C@@H]2N1C(=O)[C@@H](N)C12CC3CC(CC(O)(C3)C1)C2 |  | 1.05% [at 52.9 µM] (inactive)
15 | COc1ccc(Cc2cnc(N)nc2N)cc1OC |  | 1.05% [at 52.9 µM] (inactive)
16 | CN1CCc2cccc3c2[C@H]1Cc1ccc(O)c(O)c1-3 | 64 µM (active) | 
17 | O=C(c1ccc(O)cc1)c1ccc(O)c(O)c1O |  | 5.16% (inactive)
18 | CCCCCCCCCCCCCCCC(=O)OC(C)C | inactive | 
19 | O=C(c1ccccc1)c1ccc(O)cc1O | inactive | 
20 | CNC(=O)c1ccccc1 |  | 1.53% (inactive)

Row | Compound | Potency | activity, negative = inhibition
21 | O=c1[nH]c(=O)n([C@H]2CCCO2)cc1F | inactive | 
22 | O=C(O)c1ccc2cc(O)ccc2c1 |  | 0.614% (inactive)
23 | C=CCCCCCC |  | 1.02% (inactive)
24 | Cc1ccc(OC(=O)CC(C)C)cc1 |  | -0.603% (inactive)
25 | CCN(CC)CC(=O)Nc1c(C)cccc1C(=O)OC |  | 2.2% [at 52.9 µM] (inactive)
26 | CN=C(NC#N)NCCSCc1nc[nH]c1C | inactive | 
27 | CCCCCC[C@@H](CCC)C(=O)O |  | 0.44% [at 52.9 µM] (inactive)
28 | CC(=O)OC1CC(C)OC(C)O1 (stereo not given) | inactive | 
29 | CC(=O)O[C@]1(C(C)=O)CC[C@H]2[C@@H]3C=C(Cl)C4=CC(=O)[C@@H]5C[C@@H]5[C@]4(C)[C@H]3CC[C@@]21C | inactive | 
30 | CN1CCC[C@@H]1Cc1c[nH]c2ccc(CCS(=O)(=O)c3ccccc3)cc12 |  | -5.78% [at 52.9 µM] (inactive)
31 | CCCCCCCCC=O |  | 1.04% (inactive)
32 | CCC(C(=O)O)c1ccc(N2Cc3ccccc3C2=O)cc1 (stereo not given) |  | 0.421% [at 52.9 µM] (inactive)
33 | O=C(O)[C@H](O)[C@@H](O)[C@H](O[C@@H]1O[C@H](CO)[C@H](O)[C@H](O)[C@H]1O)[C@H](O)CO |  | 0.0881% [at 52.9 µM] (inactive)
34 | Cc1ccccc1OCC(=O)O |  | -2.29% (inactive)
35 | Nc1ccc(C(=O)N2CC3CC(CN(Cc4ccccc4)C3)C2)cc1 |  | 0.215% [at 52.9 µM] (inactive)
36 | CC(=O)O[C@@]12CO[C@@H]1C[C@H](O)[C@@]1(C)C(=O)[C@H](O)C3=C(C)[C@@H](OC(=O)[C@H](O)[C@@H](NC(=O)OC(C)(C)C)c4ccccc4)C[C@@](O)([C@@H](OC(=O)c4ccccc4)[C@H]21)C3(C)C |  | 0.878% [at 52.9 µM] (inactive)
37 | Cc1ccncc1 | inactive | 
38 | CCOC(=O)OCC |  | -1.02% (inactive)
39 | C/C=C(C)/C=C/C=C(C)C | inactive | 
40 | C=CCOCC(CO)(COCC=C)COCC=C |  | -4.03% [at 52.9 µM] (inactive)
